The values below come from PubChem BioAssay.

Experiment [1] addresses Solute carrier family 12 member 5 (Homo sapiens) (UniProt Q9H2X9). As to the kind of experiment: KCC2 modulators in sodium-free buffer, confirmation, cell-based, HEK293 KCC2, thallium flux, secondary assay (AID 1713;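 active = thallium flux slope above the same plate's solvent-only control mean plus 3 SD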). The settings on record: FluoZin2 fluorescence, at 10 µM, active compounds read high.
The nature of another experiment: PubChem AID 1714.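 Also: raw slope of fluorescence over initial fluorescence between 10 and 20 s after thallium.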 The note with it: HEK293-KCC2 + bumetanide/ouabain, thallium flux FluoZin2; at 10 µM; active compounds read high.
Experiment [2] deals with Solute carrier family 12 member 5 (Homo sapiens) (UniProt Q9H2X9). The experiment in a line: KCC2 modulators without ouabain present, confirmation, cell-based, HEK293 KCC2, thallium flux, FluoZin2, secondary assay 2 (AID 1715).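 Also: raw slope with 0.1% DMSO as baseline and bumetanide as block control.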 The note with it: HEK293-KCC2, thallium flux FluoZin2 fluorescence; at 10 µM; actives lie on both sides; F/F0 rise rate, 10–20 s post-thallium.
Sequence of Solute carrier family 12 member 5 (Homo sapiens) (Q9H2X9 whole entry, looked up): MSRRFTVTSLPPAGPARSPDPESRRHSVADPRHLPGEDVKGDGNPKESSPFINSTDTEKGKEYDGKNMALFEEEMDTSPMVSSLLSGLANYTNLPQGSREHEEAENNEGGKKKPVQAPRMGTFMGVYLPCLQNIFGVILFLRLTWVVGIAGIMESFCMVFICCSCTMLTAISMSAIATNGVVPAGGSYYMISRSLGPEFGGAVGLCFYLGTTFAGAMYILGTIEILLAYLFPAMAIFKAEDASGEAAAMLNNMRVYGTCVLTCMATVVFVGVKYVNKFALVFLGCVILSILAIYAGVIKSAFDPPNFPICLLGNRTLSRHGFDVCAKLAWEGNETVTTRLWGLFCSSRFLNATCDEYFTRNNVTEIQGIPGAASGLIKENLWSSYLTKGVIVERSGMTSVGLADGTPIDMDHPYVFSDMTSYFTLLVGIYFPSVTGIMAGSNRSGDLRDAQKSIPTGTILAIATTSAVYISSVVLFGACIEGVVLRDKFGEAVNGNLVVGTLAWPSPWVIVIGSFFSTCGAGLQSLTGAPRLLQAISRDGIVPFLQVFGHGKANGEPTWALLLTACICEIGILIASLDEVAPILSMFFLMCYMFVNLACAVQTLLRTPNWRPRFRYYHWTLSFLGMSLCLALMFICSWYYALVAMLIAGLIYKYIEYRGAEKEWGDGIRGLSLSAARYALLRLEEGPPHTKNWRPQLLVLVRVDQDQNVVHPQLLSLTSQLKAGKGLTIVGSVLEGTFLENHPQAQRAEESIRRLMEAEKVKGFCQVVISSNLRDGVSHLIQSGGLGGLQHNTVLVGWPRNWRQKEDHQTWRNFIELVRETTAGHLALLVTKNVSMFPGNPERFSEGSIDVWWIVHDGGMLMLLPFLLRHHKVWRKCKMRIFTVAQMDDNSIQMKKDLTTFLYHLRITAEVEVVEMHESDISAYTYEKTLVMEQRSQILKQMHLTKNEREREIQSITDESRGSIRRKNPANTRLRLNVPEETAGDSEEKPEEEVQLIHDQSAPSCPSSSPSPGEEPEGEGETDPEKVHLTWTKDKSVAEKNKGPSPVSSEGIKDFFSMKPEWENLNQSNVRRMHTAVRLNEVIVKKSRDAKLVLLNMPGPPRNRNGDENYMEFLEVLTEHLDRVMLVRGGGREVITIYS
A short description of experiment [3]: thallium flux modulation in parental HEK cells, confirmation, counter-screen for KCC2 modulator project, cell-based, counterscreen 1 (AID 1716;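 active = thallium flux rate significantly above the same plate's solvent-only control wells, beyond their mean plus 3 SD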). The settings on record: HEK293 parental cells, thallium flux FluoZin2, ouabain; at 10 µM; baseline-ratio fluorescence slope, 10–20 s after thallium.
In experiment [4] the target is Solute carrier family 12 member 5 (Homo sapiens) (UniProt Q9H2X9). As to the kind of experiment: KCC2 inhibitors and activators, ouabain retest, confirmation, HEK-KCC2 cells (AID 1717;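 active = thallium flux slope beyond 3 SD from same-plate DMSO control mean in most replicates, usually higher, sometimes lower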;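 also: slope of initial-normalized fluorescence between seconds 10 and 20 after thallium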). The note with it: HEK293-KCC2, thallium flux FluoZin2 fluorescence, at 10 µM, bidirectional: low = inhibitor, high = activator.
A short description of experiment [5]: native HEK Tl+ uptake effects, second counter-screen – HEK cells, counterscreen 2, counter-screen for KCC2 modulator project, confirmation (AID 1718;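 active = thallium flux slope above the same plate's solvent-control mean plus 3 SD in both duplicate wells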;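 also: run without ouabain in cells lacking the KCC2 cotransporter; slope of fluorescence scaled to its starting value between 10 and 20 s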). The settings on record: HEK293 parental, thallium flux FluoZin-2 fluorescence slope; at 10 µM. (The purpose of a counterscreen is to sort out artefacts and off-target activity.)

SMILES strings stand for the structures. The list shows a part of the results. Records with an inconclusive call do not appear. Values without a mark were called inactive. Calls of active or inactive are those of the source.

Turning to `O=C(CNC(=O)c1ccco1)OCC(=O)c1ccccc1`, the normalised thallium flux (F/F0 slope) in experiment [1] was 0.00594. Further, the normalized thallium flux was 0.00472 in “PubChem AID 1714” and 0.0319 in experiment [2]. The thallium flux rate (normalised fluorescence) in experiment [3] was 0.00754. For the same compound, the raw Tl+ flux slope (below DMSO = inhibition, above = activation) in experiment [4] is 0.0197. Moreover, in experiment [5], the thallium flux slope was 0.01.
For the compound `Cc1ccc(C2CC(=O)NC(SCC(=O)OCc3ccccc3)=C2C#N)o1` (stereo not given), the normalised thallium flux (F/F0 slope) in experiment [1] was 0.0147. Also, the normalized thallium flux in the experiment “PubChem AID 1714” was 0.00407; in experiment [2], 0.0273. For the same compound, in experiment [3], the thallium flux rate (normalised fluorescence) is 0.00691. Further, the raw Tl+ flux slope (below DMSO = inhibition, above = activation) in experiment [4] is 0.0133 (active). Also, the thallium flux slope in experiment [5] was 0.00974.
Turning to `CC/S(CC1CC1(Cl)Cl)=N\S(=O)(=O)c1ccc(C)cc1` (stereo not given), the normalised thallium flux (F/F0 slope) in experiment [1] was 0.0104. For the same compound, the values for the normalized thallium flux (in the experiment “PubChem AID 1714”; in experiment [2]) were 0.00604 and 0.0348, respectively. Also, the thallium flux rate (normalised fluorescence) in experiment [3] is 0.00744. In addition, in experiment [4], the raw Tl+ flux slope (below DMSO = inhibition, above = activation) was 0.0213. Besides, the thallium flux slope in experiment [5] was 0.0107.
As to `COc1ccc([N+](=O)[O-])cc1NC(=O)COC(=O)/C=C/c1ccco1`, the normalised thallium flux (F/F0 slope) in experiment [1] was 0.00867. In addition, the normalized thallium flux is 0.00651 in “PubChem AID 1714” and 0.0316 in experiment [2]. Further, in experiment [3], the thallium flux rate (normalised fluorescence) is 0.0079. Moreover, in experiment [4], the raw Tl+ flux slope (below DMSO = inhibition, above = activation) is 0.0204. In experiment [5], the thallium flux slope was 0.011.
As to `CCOc1ccc(C(=O)NCCCN2CCCC2=O)cc1`, the normalised thallium flux (F/F0 slope) in experiment [1] is 0.00821. Besides, the normalized thallium flux is 0.00728 in “PubChem AID 1714” and 0.0335 in experiment [2]. Further, the thallium flux rate (normalised fluorescence) in experiment [3] was 0.00778. Moreover, the raw Tl+ flux slope (below DMSO = inhibition, above = activation) in experiment [4] was 0.0225. Further, the thallium flux slope in experiment [5] was 0.0108.
As to `COc1ccc(NC(=O)c2ccccc2[N+](=O)[O-])cc1OC`, the normalised thallium flux (F/F0 slope) in experiment [1] was 0.00704. In addition, the normalized thallium flux in the experiment “PubChem AID 1714” was 0.00505; in experiment [2], 0.0299. For the same compound, the thallium flux rate (normalised fluorescence) in experiment [3] is 0.00749. In experiment [4], the raw Tl+ flux slope (below DMSO = inhibition, above = activation) is 0.0198. For the same compound, the thallium flux slope in experiment [5] was 0.0109.
In the case of `O=c1oc2ccccc2cc1-c1cn(-c2ccccc2)c(=S)[nH]1`, the normalised thallium flux (F/F0 slope) in experiment [1] is 0.00633. Besides, the results for the normalized thallium flux (in “PubChem AID 1714”; in experiment [2]) were 0.0198 (active) and 0.0319, respectively. Besides, the thallium flux rate (normalised fluorescence) in experiment [3] was 0.0191 (active). Besides, the raw Tl+ flux slope (below DMSO = inhibition, above = activation) in experiment [4] was 0.0289 (active). Further, the thallium flux slope in experiment [5] is 0.0141 (active).
Take `COc1ccccc1/C=C/C=N/n1c(-c2ccc(Cl)cc2Cl)n[nH]c1=S`: in experiment [1], the normalised thallium flux (F/F0 slope) is 0.0112. For the same compound, the normalized thallium flux was 0.0155 (active) in “PubChem AID 1714” and 0.0312 in experiment [2]. The thallium flux rate (normalised fluorescence) in experiment [3] is 0.0105 (active). Besides, the raw Tl+ flux slope (below DMSO = inhibition, above = activation) in experiment [4] is 0.0229. Moreover, in experiment [5], the thallium flux slope was 0.011.
`c1ccc2c(C[n+]3csc4ccccc43)cccc2c1`: in experiment [1], the normalised thallium flux (F/F0 slope) is 0.0079. In addition, the values for the normalized thallium flux (in the experiment “PubChem AID 1714”; in experiment [2]) were 0.0261 (active) and 0.0399 (active), respectively. Besides, the thallium flux rate (normalised fluorescence) in experiment [3] was 0.0169 (active). Moreover, the raw Tl+ flux slope (below DMSO = inhibition, above = activation) in experiment [4] is 0.0315 (active). In experiment [5], the thallium flux slope was 0.0219 (active).
With `Cc1ccc(OCC(=O)NNC(=S)NCc2ccccc2)cc1`, the normalised thallium flux (F/F0 slope) in experiment [1] was 0.00584. For the same compound, the normalized thallium flux is 0.0196 (active) in the experiment “PubChem AID 1714” and 0.0307 in experiment [2]. In experiment [3], the thallium flux rate (normalised fluorescence) is 0.0156 (active). Also, the raw Tl+ flux slope (below DMSO = inhibition, above = activation) in experiment [4] is 0.0206. For the same compound, the thallium flux slope in experiment [5] is 0.0162 (active).
On to `COc1cccc(CNC(=O)Cc2csc(Nc3nc(=S)[nH]c4ccccc34)n2)c1`, for which the normalised thallium flux (F/F0 slope) in experiment [1] was 0.0104. Further, the normalized thallium flux in “PubChem AID 1714” was 0.0662 (active); in experiment [2], 0.0329. For the same compound, the thallium flux rate (normalised fluorescence) in experiment [3] is 0.0306 (active). Moreover, the raw Tl+ flux slope (below DMSO = inhibition, above = activation) in experiment [4] is 0.0519 (active). In experiment [5], the thallium flux slope was 0.0141 (active).
For `COCCNc1nc(-n2nc(C)cc2C)nc2sc3c(c12)CCCC3`, the normalised thallium flux (F/F0 slope) in experiment [1] is 0.00873. The normalized thallium flux in the experiment “PubChem AID 1714” is 0.00523; in experiment [2] it was 0.0328. Also, in experiment [3], the thallium flux rate (normalised fluorescence) was 0.00524 (active). In addition, the raw Tl+ flux slope (below DMSO = inhibition, above = activation) in experiment [4] is 0.0165 (active). The thallium flux slope in experiment [5] was 0.00908.
`COc1ccc(CN2CCCCC2C)cc1OC` (stereo not given): the normalised thallium flux (F/F0 slope) in experiment [1] was 0.00901. For the same compound, the values for the normalized thallium flux (in “PubChem AID 1714”; in experiment [2]) were 0.00633 and 0.0321, respectively. In experiment [3], the thallium flux rate (normalised fluorescence) was 0.00759. The raw Tl+ flux slope (below DMSO = inhibition, above = activation) in experiment [4] is 0.0191. Besides, the thallium flux slope in experiment [5] was 0.011.
Consider `O=C(Cn1cnc2c(nnn2Cc2ccc(F)cc2)c1=O)NCc1ccc2c(c1)OCO2`, for which the normalised thallium flux (F/F0 slope) in experiment [1] was 0.0157. Besides, the normalized thallium flux was 0.00497 in the experiment “PubChem AID 1714” and 0.0238 (active) in experiment [2]. For the same compound, the thallium flux rate (normalised fluorescence) in experiment [3] is 0.00772. For the same compound, the raw Tl+ flux slope (below DMSO = inhibition, above = activation) in experiment [4] was 0.0137. In experiment [5], the thallium flux slope is 0.0107.
As to `CNC(=O)/C(=C\C=C\c1ccccc1)NC(=O)c1ccc([N+](=O)[O-])cc1`, the normalised thallium flux (F/F0 slope) in experiment [1] was 0.00733. In addition, the normalized thallium flux in “PubChem AID 1714” is 0.00498; in experiment [2] it was 0.0219 (active). Further, the thallium flux rate (normalised fluorescence) in experiment [3] is 0.00796. Moreover, in experiment [4], the raw Tl+ flux slope (below DMSO = inhibition, above = activation) is 0.0141 (active). Also, the thallium flux slope in experiment [5] was 0.0103.
Regarding `Cc1oc(C(N)=O)cc1COc1ccc(C(N)=O)cc1`, in experiment [1], the normalised thallium flux (F/F0 slope) was 0.01. The normalized thallium flux in “PubChem AID 1714” is 0.00743; in experiment [2], 0.0348. In experiment [3], the thallium flux rate (normalised fluorescence) is 0.00438. The raw Tl+ flux slope (below DMSO = inhibition, above = activation) in experiment [4] was 0.0196. The thallium flux slope in experiment [5] is 0.0116.
Take `CCn1c(=S)[nH]c2sc3c(c2c1=O)CCCCC3`: the normalised thallium flux (F/F0 slope) in experiment [1] is 0.0279 (active). The normalized thallium flux in “PubChem AID 1714” is 0.092 (active); in experiment [2], 0.0959 (active). Further, the thallium flux rate (normalised fluorescence) in experiment [3] was 0.0964 (active). Further, in experiment [4], the raw Tl+ flux slope (below DMSO = inhibition, above = activation) was 0.0856 (active). The thallium flux slope in experiment [5] is 0.1 (active).
Consider `CCc1cc(-c2n[nH]c(=S)n2CC(C)C)cs1`, for which the normalised thallium flux (F/F0 slope) in experiment [1] was 0.0137 (active). The normalized thallium flux in “PubChem AID 1714” is 0.0351 (active); in experiment [2], 0.0359. The thallium flux rate (normalised fluorescence) in experiment [3] is 0.0146 (active). Moreover, the raw Tl+ flux slope (below DMSO = inhibition, above = activation) in experiment [4] is 0.0381 (active). Further, the thallium flux slope in experiment [5] was 0.0129 (active).
For the compound `O=C(CSCc1ccccc1)N1CCc2ccccc21`, the normalised thallium flux (F/F0 slope) in experiment [1] was 0.00671. Moreover, the normalized thallium flux in “PubChem AID 1714” is 0.00485; in experiment [2], 0.027. The thallium flux rate (normalised fluorescence) in experiment [3] is 0.0071. For the same compound, the raw Tl+ flux slope (below DMSO = inhibition, above = activation) in experiment [4] was 0.0219 (active). For the same compound, the thallium flux slope in experiment [5] was 0.00997.
As for `O=c1[nH]c2ccccc2s1`, in experiment [1], the normalised thallium flux (F/F0 slope) is 0.00622. Moreover, the normalized thallium flux in the experiment “PubChem AID 1714” is 0.00492; in experiment [2], 0.0299. For the same compound, the thallium flux rate (normalised fluorescence) in experiment [3] is 0.00725. In addition, in experiment [4], the raw Tl+ flux slope (below DMSO = inhibition, above = activation) was 0.0175. Moreover, the thallium flux slope in experiment [5] was 0.00982.
Take `CC(=O)NNC(=O)c1csc(Cc2c(Cl)sc3ccc(Cl)cc23)n1`: the normalised thallium flux (F/F0 slope) in experiment [1] was 0.00965. The figures for the normalized thallium flux (in “PubChem AID 1714”; in experiment [2]) were 0.0419 (active) and 0.0308, respectively. Also, the thallium flux rate (normalised fluorescence) in experiment [3] is 0.0146 (active). Further, the thallium flux slope in experiment [5] is 0.0112 (active).
